In PubChem BioAssay:
Values without a mark were called inactive. A call without a number means that no potency is given here. For some assays here: Potency and affinity values are given separately. Active and inactive are the calls of the source. Unless noted, no rule for the calls is given here.

Key:
[1] = antimalarial activity against Dd2 strain (AID 2302;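 active = growth inhibition above 50% at the single 2 µM test dose, taken to imply half-maximal potency below 2 µM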); conditions: P. falciparum Dd2 in RBCs, LDH growth readout, 72 h; at 2 µM; active compounds read high
[2] = HepG2 cytotoxicity, primary screen, cytotoxicity control for P. falciparum antimalarial project, cell-based, ATP luminescence (AID 2303;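 active = inhibition above 50%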); conditions: HepG2 viability, 24-48 h, at 10 µM, active compounds read high
[3] = target: L-lactate dehydrogenase (Plasmodium falciparum (isolate CDC / Honduras)) (UniProt Q27743); assay: PfLDH activity inhibition – cell lysate, 3D7 strain, counter-screen for P. falciparum growth inhibition project (AID 2304); conditions: P. falciparum 3D7 crude extract, LDH APAD/NBT absorbance; at 2 µM; active compounds read high
[4] = inhibition of 3D7 malaria parasite growth – strain 3D7 (AID 2306); conditions: P. falciparum 3D7 erythrocytic growth, LDH absorbance, 72 h; at 2 µM; active compounds read high
[5] = target: Calcium-dependent protein kinase 1 (Plasmodium falciparum (isolate 3D7)) (UniProt P62344); assay: PfCDPK1 kinase inhibitors, biochemical, TCAMS library (AID 1159585; cut-off not given, nearly all actives have IC50 up to about 0.98 µM;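 also: inhibitors leave more ATP so luminescence rises with inhibition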); conditions: recombinant PfCDPK1, Kinase-Glo ATP depletion luminescence
[6] = target: Plasmodium falciparum protein kinase 6 (PK6, PF3D7_1337100) (UniProt Q8IDW1); assay: PfPK6 kinase inhibitors, biochemical, TCAMS library (AID 1159586); conditions: recombinant PfPK6, Kinase-Glo ATP depletion luminescence
[7] = target: Protein kinase 7 (PK7), Plasmodium falciparum 3D7 (PF3D7_0213400) (UniProt Q7YTF7); assay: inhibition of Plasmodium PK7 catalytic activity – biochemical, TCAMS antimalarial set, Kinase-Glo luminescence (AID 1159587); conditions: recombinant PfPK7, Kinase-Glo ATP depletion luminescence
[8] = target: Calcium-dependent protein kinase 4 (Plasmodium falciparum (isolate 3D7)) (UniProt Q8IBS5); assay: PfCDPK4 kinase inhibitors, biochemical, TCAMS library (AID 1159588; cut-off not given, nearly all actives have IC50 up to about 0.91 µM); conditions: recombinant PfCDPK4, Kinase-Glo ATP depletion luminescence
Calcium-dependent protein kinase 4 (Plasmodium falciparum (isolate 3D7)), sequence (Q8IBS5 whole entry, looked up): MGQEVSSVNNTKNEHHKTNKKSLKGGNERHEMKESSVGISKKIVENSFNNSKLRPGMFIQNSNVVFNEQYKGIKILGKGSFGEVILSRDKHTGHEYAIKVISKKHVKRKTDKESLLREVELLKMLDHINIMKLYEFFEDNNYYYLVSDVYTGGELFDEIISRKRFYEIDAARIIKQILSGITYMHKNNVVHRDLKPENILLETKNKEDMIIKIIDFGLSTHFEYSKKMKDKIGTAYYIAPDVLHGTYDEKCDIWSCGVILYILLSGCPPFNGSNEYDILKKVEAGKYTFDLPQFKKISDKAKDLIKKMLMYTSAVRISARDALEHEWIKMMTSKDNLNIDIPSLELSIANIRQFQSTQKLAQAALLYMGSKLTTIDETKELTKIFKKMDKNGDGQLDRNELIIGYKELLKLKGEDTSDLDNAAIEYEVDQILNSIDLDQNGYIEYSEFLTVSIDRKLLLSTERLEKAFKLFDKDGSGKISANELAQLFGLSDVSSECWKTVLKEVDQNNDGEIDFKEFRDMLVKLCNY

L-lactate dehydrogenase (Plasmodium falciparum (isolate CDC / Honduras)), sequence (Q27743 whole entry, looked up): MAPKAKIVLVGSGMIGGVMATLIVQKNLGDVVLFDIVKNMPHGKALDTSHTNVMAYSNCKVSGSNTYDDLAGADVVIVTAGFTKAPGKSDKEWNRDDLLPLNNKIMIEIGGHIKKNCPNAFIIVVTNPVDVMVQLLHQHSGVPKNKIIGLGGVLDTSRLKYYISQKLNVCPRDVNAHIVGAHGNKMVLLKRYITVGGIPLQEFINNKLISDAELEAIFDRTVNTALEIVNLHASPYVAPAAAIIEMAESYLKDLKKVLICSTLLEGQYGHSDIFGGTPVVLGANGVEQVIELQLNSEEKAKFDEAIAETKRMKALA
Calcium-dependent protein kinase 1 (Plasmodium falciparum (isolate 3D7)), sequence (P62344 whole entry, looked up): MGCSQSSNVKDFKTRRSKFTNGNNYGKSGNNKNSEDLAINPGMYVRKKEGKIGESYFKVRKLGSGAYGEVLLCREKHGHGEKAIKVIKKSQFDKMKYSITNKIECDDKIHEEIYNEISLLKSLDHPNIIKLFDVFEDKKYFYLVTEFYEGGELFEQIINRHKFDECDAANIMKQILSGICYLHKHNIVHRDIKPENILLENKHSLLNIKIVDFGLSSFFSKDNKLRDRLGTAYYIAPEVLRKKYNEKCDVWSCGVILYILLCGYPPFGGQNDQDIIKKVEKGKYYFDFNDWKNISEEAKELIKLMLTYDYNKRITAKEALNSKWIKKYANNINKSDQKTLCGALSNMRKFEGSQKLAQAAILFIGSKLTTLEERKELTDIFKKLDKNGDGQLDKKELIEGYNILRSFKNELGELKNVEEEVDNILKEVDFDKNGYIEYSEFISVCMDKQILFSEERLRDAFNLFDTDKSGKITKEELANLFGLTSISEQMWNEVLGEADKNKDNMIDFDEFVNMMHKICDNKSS
Protein kinase 7 (PK7), Plasmodium falciparum 3D7 (PF3D7_0213400), sequence (Q7YTF7 1-343): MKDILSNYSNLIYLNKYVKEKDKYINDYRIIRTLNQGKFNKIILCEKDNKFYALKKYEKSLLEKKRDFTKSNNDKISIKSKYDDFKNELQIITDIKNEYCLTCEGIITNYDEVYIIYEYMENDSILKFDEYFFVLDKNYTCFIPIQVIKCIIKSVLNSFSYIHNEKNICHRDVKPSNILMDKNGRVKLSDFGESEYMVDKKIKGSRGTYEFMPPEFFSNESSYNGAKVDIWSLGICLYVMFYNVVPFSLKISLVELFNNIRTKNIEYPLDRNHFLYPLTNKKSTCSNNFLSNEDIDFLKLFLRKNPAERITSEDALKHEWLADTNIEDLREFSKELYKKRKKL
Plasmodium falciparum protein kinase 6 (PK6, PF3D7_1337100), sequence (Q8IDW1 1-305): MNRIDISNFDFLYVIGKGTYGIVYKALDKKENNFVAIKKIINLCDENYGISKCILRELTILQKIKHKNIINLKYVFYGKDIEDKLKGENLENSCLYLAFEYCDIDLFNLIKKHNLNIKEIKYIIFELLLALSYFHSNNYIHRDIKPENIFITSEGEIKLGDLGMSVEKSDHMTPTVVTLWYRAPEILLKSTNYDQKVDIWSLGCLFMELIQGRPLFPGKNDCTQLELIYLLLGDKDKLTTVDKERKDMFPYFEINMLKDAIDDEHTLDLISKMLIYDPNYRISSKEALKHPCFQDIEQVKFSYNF

Row | SMILES | growth inhibition [1] | inhibition [2] | inhibition [3] | growth inhibition [4] | outcome [5] | outcome [6] | outcome [7] | outcome [8]
1 | CCNS(=O)(=O)c1ccc(Oc2ccc([N+](=O)[O-])cc2)cc1 | 85% (active) | 1% | 1% | 94% (active) | inactive | inactive | inactive | inactive
2 | CN1CCN(Cc2cccc(-c3ccc4c(Nc5ccc(F)cc5Cl)ccnc4c3)c2)CC1 | 100% (active) | 20% | -1% | 101% (active) | inactive | inactive | inactive | inactive
3 | O=c1ccc(CNc2nc(NCCc3ccccc3)nc3ccc(Cl)cc23)c[nH]1 | 16% | 9% | 2% | 99% (active) | inactive | inactive | inactive | inactive
4 | CN1CCC[C@H]1COc1ccc(CN2CC[C@H](NC(=O)c3ccc(Cl)c(Cl)c3)C2)c2ccccc12 | 98% (active) | 47% | -3% | 101% (active) | inactive | inactive | inactive | inactive
5 | CCCCCCN1CCCN(Cc2ccc(C(=O)Nc3ccc(C)c(F)c3)cc2)CC1 | 58% (active) | 47% | 0% | 92% (active) | inactive | inactive | inactive | inactive
6 | O=C(Nc1ccc(OC2CCN(Cc3ccsc3)CC2)c(Cl)c1)c1ccco1 | 85% (active) | 7% | -4% | 87% (active) | inactive | inactive | inactive | inactive
7 | c1ccc(CCNc2ccnc(Nc3ccc4cn[nH]c4c3)n2)cc1 | 100% (active) | 54% (active) | -3% | 101% (active) | inactive | inactive | inactive | inactive
8 | COc1ccc2nccc(NCC3(O)CCC(NCc4cc5c(cn4)OCCO5)CC3)c2n1 (stereo not given) | 23% | 15% | -3% | 99% (active) | inactive | inactive | inactive | inactive
9 | O=C(NCc1ccc(Cl)cc1)c1ccc(CN2CCCN(CC3CCCCC3)CC2)cc1 | 5% | 18% | -3% | 84% (active) | inactive | inactive | inactive | inactive
10 | CC(C)CNCc1ccc(-c2cccc(CN(CCN(C)C)C(=O)CCC3CCCC3)c2)cc1 | 81% (active) | 56% (active) | -11% | 100% (active) | inactive | inactive | inactive | inactive
11 | COc1cccc(-c2nn(C)c3sc(C(=O)NCCN4CCN(c5ccccc5F)CC4)cc23)c1 | 40% | 9% | -5% | 85% (active) | inactive | inactive | inactive | inactive
12 | Cc1nc(-c2nc(N3CCC(C(N)=O)CC3)ncc2-c2ccsc2)sc1C | 33% | -8% | -11% | 93% (active) | inactive | inactive | inactive | inactive
13 | Cc1nc(-c2nc(NCCc3ccncc3)ncc2-c2ccsc2)sc1C | 87% (active) | 10% | -1% | 92% (active) | inactive | inactive | inactive | inactive
14 | O=C(/C=C/c1ccc(Cl)c(Cl)c1)NCCCCCN1CCC(NC(=O)Nc2ccc(C(F)(F)F)cc2)C1 (stereo not given) | 6% | 11% | -2% | 100% (active) | inactive | inactive | inactive | inactive
15 | N#Cc1ccc(NC(=NC2Cc3ccccc3C2)Nc2cccc(Cl)c2Cl)c(O)c1 | 77% (active) | 15% | -10% | 94% (active) | inactive | inactive | inactive | inactive
16 | CN(C)Cc1cc(Nc2ccnc3cc(Cl)ccc23)ccc1O | 100% (active) | 36% | -3% | 100% (active) | inactive | inactive | inactive | inactive
17 | Cc1cc(N2CCC(NS(=O)(=O)c3ccc(F)cc3)CC2)nc(Nc2cccc(C#N)c2)n1 | 65% (active) | 20% | -4% | 97% (active) | inactive | inactive | inactive | inactive
18 | O=C(O)c1cccc2c(-c3ccncc3)cccc12 | 1% | 29% | -1% | 97% (active) | inactive | inactive | inactive | inactive
19 | Cc1cccc2nc(C(=O)Nc3nc(CN4CCC(C)CC4)cs3)cn12 | 80% (active) | -27% | 0% | 94% (active) | inactive | inactive | inactive | inactive
20 | COc1ccc2c(NN=Cc3ccccn3)ccnc2c1 | 96% (active) | 14% | -2% | 102% (active) | inactive | inactive | inactive | inactive

Row | SMILES | growth inhibition [1] | inhibition [2] | inhibition [3] | growth inhibition [4] | outcome [5] | outcome [6] | outcome [7] | outcome [8]
21 | COc1cc(NC(=O)N2CCOC(CCN3CCC4(CCc5ccccc54)CC3)(c3ccc(Cl)c(Cl)c3)C2)cc(OC)c1 (stereo not given) | 50% (active) | 29% | 3% | 87% (active) | inactive | inactive | inactive | inactive
22 | Oc1cc(Nc2ccnc3cc(-c4cccc(CN5CCOCC5)c4)ccc23)c(F)cc1Cl | 89% (active) | 12% | -4% | 100% (active) | inactive | inactive | inactive | inactive
23 | FC(F)(F)c1ccc2nc(-c3ccc(-c4ccc(CNCC5CCCO5)cc4)s3)[nH]c2c1 (stereo not given) | 98% (active) | 47% | -6% | 101% (active) | inactive | inactive | inactive | inactive
24 | Oc1ccc(Cc2ccccc2)cc1CNC1CCCCC1 | 98% (active) | 30% | -1% | 96% (active) | inactive | inactive | inactive | inactive
25 | COc1ccc(CN(C)Cc2cc(C(C)C)c(C)cc2O)cc1F | 98% (active) | 1% | -4% | 98% (active) | inactive | inactive | inactive | inactive
26 | O=C(Nc1ccc(C(=O)OC[C@@H]2CCCN3CCCC[C@H]23)cc1)c1ccc([N+](=O)[O-])cc1 | 25% | 5% | 2% | 95% (active) | inactive | inactive | inactive | inactive
27 | COc1ccc(C2=CCN(c3ccc(Cl)c(Cl)c3)C2=O)cc1OCCN1CCCCC1 | 99% (active) | 19% | -2% | 97% (active) | inactive | inactive | inactive | inactive
28 | CN(C)CCNC(=O)c1ccc(-c2ccc3c(Nc4ccccc4)c(C(N)=O)cnc3c2)cc1 | 68% (active) | 9% | 6% | 99% (active) | inactive | inactive | inactive | inactive
29 | OC(CN1CCN(Cc2ccccc2)CC1)Cn1c(-c2ccccc2)c(-c2ccccc2)c2ccccc21 (stereo not given) | 97% (active) | -3% | -3% | 98% (active) | inactive | inactive | inactive | inactive
30 | COc1ccc(C=Cc2cc(N)c3ccccc3n2)cc1 | 16% | 38% | 5% | 93% (active) | inactive | inactive | inactive | inactive
31 | CC(=O)Nc1nc(C(=O)Nc2cccc(-c3cccc(-c4nc5c(C)cccc5[nH]4)c3)c2)cs1 | 94% (active) | 28% | -2% | 101% (active) | inactive | inactive | inactive | inactive
32 | Cc1cc(C)c(NC(=O)N[C@H]2CCN(CCCCCNC(=O)/C=C/c3ccc(Cl)c(Cl)c3)C2)c(C)c1 | 3% | 12% | -4% | 91% (active) | inactive | inactive | inactive | inactive
33 | COc1ccc(NC(=O)[C@H](CC(C)C)Nc2cc(C)nc(NCCc3ccc(F)cc3)n2)cc1 | 79% (active) | 1% | -3% | 100% (active) | inactive | inactive | inactive | inactive
34 | CCN(CCCN1CCCCC1)c1cc(C)nc(Nc2cccc3c2CCCC3)n1 | 46% | 60% (active) | -3% | 92% (active) | inactive | inactive | inactive | inactive
35 | CCN(CC)CCn1c(=N)n(CC(O)c2ccc(Cl)c(Cl)c2)c2ccccc21 (stereo not given) | 88% (active) | 35% | 6% | 99% (active) | inactive | inactive | inactive | inactive
36 | CN(CCc1ccccn1)Cc1ccc(-c2ccc(-c3nc4ccccc4[nH]3)s2)cc1 | 48% | 29% | 6% | 100% (active) | inactive | inactive | inactive | inactive
37 | Cc1ccc(NC(C)C(=O)Nc2ccccc2)cc1S(=O)(=O)N1CCCCCC1 (stereo not given) | 97% (active) | 12% | -4% | 99% (active) | inactive | inactive | inactive | inactive
38 | COc1ccc2nccc([C@@H](O)CN3CCC(NC(=O)c4ccc(Cl)c(OC)c4)CC3)c2c1 | 28% | 26% | 5% | 87% (active) | inactive | inactive | inactive | inactive
39 | Cc1c(Cl)ccc2sc(N3CCN(C(=O)c4ccc([N+](=O)[O-])o4)CC3)nc12 | 93% (active) | -2% | 3% | 96% (active) | inactive | inactive | inactive | inactive
40 | CCCOC(=O)C1=C(C)NC2=C(C(=O)CC(c3ccc(OC)c(OC)c3)C2)C1c1cccc(O)c1 (stereo not given) | 99% (active) | -10% | -2% | 100% (active) | inactive | inactive | inactive | inactive
